Compound activity from PubChem.
Cy5 interf NS3h: enhances or quenches Cy5 fluorescence in NS3h assay. Cy5-dT15 DNA with NS3h, fluorescence interference; actives lie on both sides; signal over control mean, under 1 quenches. fluorescence interference ratio at 100 µM. 16,000 compounds, 6% hits. AID 720488;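 active = compound fluorescence over control fluorescence at most 0.8, a quencher, or at least a set upper limit, an enhancer; inactive = ratio between 0.8 and the set upper limit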
HCV NS3h FP: blocks HCV NS3 helicase binding to DNA; NS3h Cy5-dT15 DNA binding, fluorescence polarization; inhibition, % at 100 µM; 16,000 compounds, 1.6% hits; AID 687043;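 active = inhibition above the average over every tested compound plus 3 SD, cut at about 40% in these data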
* hit, by the source's call. Most compounds without a hit are left out; they make up all but 6.9% or so of the library.

Screening CC(=O)Nc1ccc(S(=O)(=O)NNC(=O)c2ccccc2Cl)cc1 returned Cy5 interf NS3h 0.746* and HCV NS3h FP 15.0.
`CCOC(=O)C1=C(O)/C(=C/c2cccc(Br)c2)SC1=Nc1ccccc1` gave Cy5 interf NS3h 0.663* and HCV NS3h FP 18.0.
Screening Cc1ccc(C(C)C)c(OCC(=O)Nc2ccc(Cl)c(NC(=O)c3ccco3)c2)c1 returned Cy5 interf NS3h 1.12 and HCV NS3h FP -3.5.
For COc1ccc(-c2c(-c3ccc(Cl)cc3)nn(-c3ccccc3)c2N)cc1OC the results were Cy5 interf NS3h 0.899 and HCV NS3h FP 19.1.
`COc1ccc(C(=O)Nc2cccc3nsnc23)cc1` gave Cy5 interf NS3h 0.989 and HCV NS3h FP 23.2.
CN1C(=O)C(=Cc2cccc(Br)c2)C(=O)N(C)C1=O was read as Cy5 interf NS3h 0.984 and HCV NS3h FP 19.3.
`Cc1ccc(-n2nc3ccc(NC(=O)c4ccco4)cc3n2)cc1` gave Cy5 interf NS3h 0.683* and HCV NS3h FP 14.1.
Screening Cn1c(/C=C/c2ccco2)nc2ccccc21 returned Cy5 interf NS3h 0.97 and HCV NS3h FP 3.8.
Screening CCCC(=O)c1ccc(N2CCN(C(=O)CCC)CC2)c(F)c1 returned Cy5 interf NS3h 0.751* and HCV NS3h FP 14.2.
Screening CCOC(=O)c1c(NC(=S)NC(=O)c2ccccc2)sc2c1CCC(C)C2 (stereo not given) returned Cy5 interf NS3h 0.962 and HCV NS3h FP 20.1.
`CC(C)(C)NC(=O)c1nn2c(c1Br)NC(c1cccs1)CC2C(F)(F)F` (stereo not given) gave Cy5 interf NS3h 0.825 and HCV NS3h FP -6.5.
COc1ccccc1OCCOc1ccc(Br)cc1/C=C1/SC(=S)N(C)C1=O was read as Cy5 interf NS3h 1 and HCV NS3h FP 14.3.
For CCOC(=O)C1=C(c2ccccc2)N=c2s/c(=C\c3cccnc3)c(=O)n2C1c1ccc(OC)c(OC)c1 (stereo not given) the results were Cy5 interf NS3h 1 and HCV NS3h FP 1.8.
Screening Cc1cc(OCC(=O)Nc2cc([N+](=O)[O-])ccc2Cl)cc(C)c1Cl returned Cy5 interf NS3h 0.542* and HCV NS3h FP 7.7.
O=c1cc(-c2ccccc2)nc2cc(-c3cccs3)[nH]n12 was read as Cy5 interf NS3h 1.16 and HCV NS3h FP 57.1*.
For COC(=O)c1ccccc1P(=O)(c1ccccc1)c1ccccc1 the results were Cy5 interf NS3h 0.929 and HCV NS3h FP -8.1.
CCOc1ccc(NC(=O)/C(=C/c2ccccc2)c2ccccc2)cc1 was read as Cy5 interf NS3h 0.672* and HCV NS3h FP 15.2.
`O=C1C2C3C=CC(C3)C2C(=O)N1c1cccc(-c2nc3ccccc3c(=O)o2)c1` (stereo not given) gave Cy5 interf NS3h 0.761* and HCV NS3h FP 15.0.
`Cc1ccc(/C=C/C(=O)NC(=S)Nc2ccc(S(N)(=O)=O)cc2)cc1` gave Cy5 interf NS3h 1.07 and HCV NS3h FP -1.0.
For CCOc1cc(/C=C2/SC(=O)NC2=O)ccc1OCc1ccc(Cl)cc1 the results were Cy5 interf NS3h 1.05 and HCV NS3h FP 19.9.
Screening O=C(Nc1ccc(F)cc1)c1ccc([N+](=O)[O-])cc1 returned Cy5 interf NS3h 1.05 and HCV NS3h FP -10.7.
For O=C(Nc1ccccc1F)c1ccc2nccnc2c1 the results were Cy5 interf NS3h 1.03 and HCV NS3h FP -0.9.
Cc1ccc(C(=O)N/C(=C\c2ccco2)C(=O)Nc2ccccc2C)cc1 was read as Cy5 interf NS3h 1.01 and HCV NS3h FP 7.9.
`O=C(NCCc1ccccc1)c1nn2c(c1Br)NC(c1cccs1)CC2C(F)(F)F` (stereo not given) gave Cy5 interf NS3h 0.545* and HCV NS3h FP 4.0.
`COc1ccc(C2N(Cc3ccccc3)CCN2Cc2ccccc2)cc1OC` gave Cy5 interf NS3h 0.907 and HCV NS3h FP 11.5.
`O=C(/C=C\Nc1ccccc1[N+](=O)[O-])c1ccc2c(c1)OCO2` gave Cy5 interf NS3h 0.637* and HCV NS3h FP 47.6*.
For CC1C(c2ccccc2)NC(c2ccccc2)C(C)C1O (stereo not given) the results were Cy5 interf NS3h 1.03 and HCV NS3h FP -3.7.
`COCCNC(=O)c1ccc([N+](=O)[O-])cc1` gave Cy5 interf NS3h 0.721* and HCV NS3h FP 4.0.
Screening O=C(Nc1ccc(Cl)c(Cl)c1)Nc1nnc(-c2ccccc2I)s1 returned Cy5 interf NS3h 1.06 and HCV NS3h FP 2.2.
`O=C(Nc1ccc(S(=O)(=O)N2CCCCC2)cc1)c1ccc(F)cc1` gave Cy5 interf NS3h 0.915 and HCV NS3h FP 8.6.
O=C1NN(c2ccccc2)C(=O)/C1=C/c1ccc(OCc2ccccc2F)cc1 was read as Cy5 interf NS3h 1.03 and HCV NS3h FP 13.6.
For CC(NC(=O)COc1ccc(/C=N\NS(=O)(=O)c2ccccc2)cc1)c1ccccc1 (stereo not given) the results were Cy5 interf NS3h 0.93 and HCV NS3h FP 5.9.
For Cc1ccc(CN2CCN(S(C)(=O)=O)CC2)cc1 the results were Cy5 interf NS3h 0.684* and HCV NS3h FP 7.7.
`Nc1nnc(SCC(=O)Nc2ccccc2[N+](=O)[O-])s1` gave Cy5 interf NS3h 0.948 and HCV NS3h FP 2.9.
For O=C(NCC1CCCO1)c1cc2n(n1)C(C(F)(F)F)CC(c1cccs1)N2 (stereo not given) the results were Cy5 interf NS3h 1.05 and HCV NS3h FP 4.4.
`NC(=S)N/N=C\c1cc2c(cc1[N+](=O)[O-])OCO2` gave Cy5 interf NS3h 0.79* and HCV NS3h FP 9.7.
Screening O=C1C(=O)N(c2ccccn2)C(c2cccc(Br)c2)C1=C(O)c1ccc(Cl)cc1 (stereo not given) returned Cy5 interf NS3h 0.858 and HCV NS3h FP 10.6.
`COc1ccc(N(CC(=O)O)S(=O)(=O)c2ccc(C)cc2)c(OC)c1` gave Cy5 interf NS3h 1.01 and HCV NS3h FP 2.0.
COc1cc(CN2CCN(Cc3ccc4ccccc4c3)CC2)cc(OC)c1OC was read as Cy5 interf NS3h 1.09 and HCV NS3h FP -1.9.
Screening CCOc1ccc(NC(=S)NC(=O)c2ccc(OC)cc2)c([N+](=O)[O-])c1 returned Cy5 interf NS3h 1.05 and HCV NS3h FP 7.6.
For COc1ccc(N2C(=O)C(O)=C(C(=O)/C=C/c3ccccc3)C2c2ccc(Cl)cc2)cc1 (stereo not given) the results were Cy5 interf NS3h 0.944 and HCV NS3h FP 2.8.
O=C(CSCC(=O)Nc1ccccc1)NCc1ccccc1 was read as Cy5 interf NS3h 1.13 and HCV NS3h FP 6.9.
Screening CCOC(=O)CSc1nc(N)c(C#N)c(-c2ccc(O)cc2)c1C#N returned Cy5 interf NS3h 0.991 and HCV NS3h FP 6.8.
Screening CCOc1c(Br)cc(/C=C(\C#N)c2nn(-c3ccccc3)c(N)c2C#N)cc1OC returned Cy5 interf NS3h 0.98 and HCV NS3h FP 3.5.
For COc1c(Cl)cc(C(=O)Nc2cccc3ccccc23)cc1Cl the results were Cy5 interf NS3h 0.979 and HCV NS3h FP 1.3.
For Cn1c(-n2c(CCCN3C(=O)c4ccccc4C3=O)nc3ccccc3c2=O)nc2ccccc21 the results were Cy5 interf NS3h 0.674* and HCV NS3h FP 11.5.
Cc1c(Br)c(C(F)(F)F)nn1CC(=O)N(C)c1ccccc1 was read as Cy5 interf NS3h 0.55* and HCV NS3h FP 6.8.
`O=C(CCC(=O)OCC(F)(F)C(F)F)Nc1ccc(Cl)cc1Cl` gave Cy5 interf NS3h 0.776* and HCV NS3h FP 7.7.
Screening CCOC(=O)/C(C#N)=C/c1cn(-c2ccccc2)nc1-c1ccc(C)o1 returned Cy5 interf NS3h 0.983 and HCV NS3h FP 4.8.
